Test results as given in PubChem BioAssay (Tox21).
“And” between values parts separate entries of the source, which are not always exact repeats. Identical values can stand only once. Results filed as inconclusive are left out. The source made the active and inactive calls. Unless noted, the call rests on the fitted dose curve; in most records, active means well fitted curve in the direction sought with a large enough effect in the repeat runs; inconclusive means weak or mixed curves; inactive means no such curve, though single readings can be large; an effect the other way counts as inactive or inconclusive.

What was measured:
[1] = qHTS assay to identify small molecule antagonists of the estrogen related receptor (ERR) signaling pathway - cell viability counter screen (AID 1224818)
Procedure, shortened: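 ERR cells, 2,000 per well, compound added after 6 h and incubated 17.5 h at 37 C. Viability read by CellTiter-Fluor fluorescence after a further 30 min at 37 C.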

[2] = qHTS assay to identify small molecule antagonists of the estrogen related receptor (ERR) signaling pathway (AID 1224819;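 further: luminescence from an ERR-driven luciferase reporter measured with One-Glo reagent; nearly all actives have a fitted effect of over 50% in size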)
Procedure, shortened: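 ERR reporter cell line (NTP) plated at 2,000 cells/well, settled 6 h at 37C/5% CO2, then exposed to LOPAC compounds for 18 h at 37C. One-Glo luciferase luminescence read after 30 min at room temperature.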

[3] = qHTS assay to identify small molecule agonists of the estrogen related receptor (ERR) signaling pathway (AID 1224820)
Procedure, shortened: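 Quantitative HTS of the LOPAC library used NTP ERR reporter cells treated 18 h at 37 C. Signal is luminescence after One-Glo addition and a 30 min room-temperature incubation.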

[4] = system: estrogen-related receptor alpha (ERRalpha) with PGC-1alpha coactivator, human; assay: qHTS assay to identify small molecule antagonists of the estrogen related receptor signaling pathway with the pleiotropic PPARgamma coactivator (PGC) (AID 1224821; calls by dose curve;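 further: lower luminescence signal means antagonism of PGC/ERR signalling; nearly all actives have a fitted effect of over 50% in size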)
Procedure, shortened: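 Quantitative HTS for antagonism: PGC/ERR cells received compounds after 6 h attachment and were incubated 18 h at 37 C, with luminescence (One-Glo) as the endpoint.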

[5] = qHTS assay to identify small molecule antagonists of the estrogen related receptor signaling pathway with the pleiotropic PPARgamma coactivator (PGC) cell viability counter screen (AID 1224822)
Procedure, shortened: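 PGC/ERR cells rested 6 h, then compound-treated 17.5 h at 37 C. CellTiter-Fluor added for 30 min at 37 C, viability measured by fluorescence intensity.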

[6] = qHTS assay to identify small molecule agonists of the estrogen related receptor signaling pathway with the pleiotropic PPARgamma coactivator (PGC) (AID 1224823)
Procedure, shortened: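 Cell-based luciferase assay in the NTP-supplied PGC/ERR line, 2,000 cells/well; 18 h compound exposure at 37 C, luminescence after One-Glo.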

[7] = qHTS assay to identify small molecule antagonists of the estrogen related receptor (ERR) signaling pathway from Tox21 library - cell viability counter screen (AID 1224834); further: nearly all actives have a fitted effect of over 30% in size
Procedure, shortened: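 ERR reporter cells, 2,000 per well, rested 6 h, then exposed to compound in DMSO for 17.5 hours at 37 C. Viability read as fluorescence after 30 min with CellTiter-Fluor.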

[8] = qHTS assay to identify small molecule antagonists of the estrogen related receptor signaling pathway with the pleiotropic PPARgamma coactivator (PGC) from Tox21 10K library - cell viability counter screen (AID 1224840; active means well fitted cell-killing curve with a large enough effect in the repeat runs, not every such curve was filed as active; further: nearly all actives have a fitted effect of over 40% in size)
Procedure, shortened: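 PGC/ERR cells (2,000/well) plated 6 h, then compound-treated for 17.5 h at 37 C. Viability measured by CellTiter-Fluor fluorescence after 30 min at 37 C, multiplexed with the pathway assay.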

[9] = qHTS assay to identify small molecule antagonists of the estrogen related receptor signaling pathway with the pleiotropic PPARgamma coactivator (PGC) from Tox21 10K library (AID 1224841; call rule not given here; further: actives are mostly falling curves and most rising ones were filed inactive; nearly all actives have a fitted effect of over 50% in size)
Procedure, shortened: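 PGC/ERR cell line, 2,000 cells/well, pre-incubated 6 hours at 37 C, then exposed to compounds for 18 hours at 37 C; luciferase read with One-Glo luminescence after 30 min at room temperature.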

[10] = qHTS assay to identify small molecule antagonists of the estrogen related receptor (ERR) signaling pathway from Tox21 library (AID 1224848); further: nearly all actives have a fitted effect of over 50% in size
Procedure, shortened: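 Cells: ERR line, 2,000/well; 6 h preincubation 37 C/5% CO2. Cpd in DMSO via pin tool; 18 h, 37 C. ONE-Glo, 30 min RT, luminescence.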

[11] = qHTS assay to identify small molecule agonists of the estrogen related receptor (ERR) signaling pathway from Tox21 library (AID 1224849; calls by dose curve; further: nearly all actives have a fitted effect of over 15% in size); conditions: ERR reporter cell line, ONE-Glo luciferase, 18 h
Procedure, shortened: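 ERR reporter cells (NTP line) pre-incubated 6 hours at 37 C, then exposed to compounds for 18 hours at 37 C. ONE-Glo luciferase luminescence was read after 30 minutes at room temperature.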

[12] = target: Acetylcholinesterase (Homo sapiens) (UniProt P22303); assay: Acetylcholinesterase (AChE) small molecule antagonists: colormetric cell-based qHTS assay (AID 1347395; calls by dose curve; further: nearly all actives have a fitted effect of over 30% in size)
Sequence of Acetylcholinesterase (Homo sapiens) (P22303 whole entry, looked up): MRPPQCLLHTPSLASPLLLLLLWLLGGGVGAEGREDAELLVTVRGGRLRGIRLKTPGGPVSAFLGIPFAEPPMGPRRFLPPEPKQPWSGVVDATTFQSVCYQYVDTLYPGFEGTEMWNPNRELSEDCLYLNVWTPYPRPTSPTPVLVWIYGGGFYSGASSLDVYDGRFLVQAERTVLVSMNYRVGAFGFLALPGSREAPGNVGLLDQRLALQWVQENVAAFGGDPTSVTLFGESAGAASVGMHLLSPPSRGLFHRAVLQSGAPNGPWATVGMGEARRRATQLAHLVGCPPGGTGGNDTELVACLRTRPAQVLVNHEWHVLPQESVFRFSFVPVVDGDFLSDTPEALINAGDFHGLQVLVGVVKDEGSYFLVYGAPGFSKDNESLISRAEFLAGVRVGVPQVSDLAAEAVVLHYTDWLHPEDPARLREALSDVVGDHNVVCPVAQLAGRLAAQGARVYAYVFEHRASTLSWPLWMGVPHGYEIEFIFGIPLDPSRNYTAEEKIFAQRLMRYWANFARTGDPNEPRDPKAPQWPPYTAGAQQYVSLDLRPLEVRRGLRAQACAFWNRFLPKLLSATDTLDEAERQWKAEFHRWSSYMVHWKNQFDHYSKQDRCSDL
Procedure, shortened: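 After overnight attachment at 37 C, SH-SY5Y cells get 30 min compound exposure; detection cocktail (acetylthiocholine, DTNB) then incubates 90 min at 37 C, and absorbance reflects AChE-generated thiocholine.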

[13] = target: Acetylcholinesterase (Homo sapiens) (UniProt P22303); assay: Acetylcholinesterase (AChE) small molecule antagonists: enzyme-based qHTS assay (AID 1347397; calls by dose curve; further: nearly all actives have a fitted effect of over 55% in size); conditions: Potency: AChE enzyme activity inhibition; outcome: AChE enzyme activity inhibition
Procedure, shortened: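 Recombinant human AChE, dispensed at 50 mU/mL, was preincubated with Tox21 10K compounds or DMSO vehicle for 30 min at room temperature. DTNB plus acetylthiocholine was then added, and thiocholine was measured colorimetrically after a further 10 min.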

[14] = target: Acetylcholinesterase (Homo sapiens) (UniProt P22303); assay: Acetylcholinesterase (AChE) small molecule antagonists: fluorescence cell-based qHTS assay (AID 1347398; calls by dose curve; further: nearly all actives have a fitted effect of over 50% in size); conditions: Potency: AChE activity; outcome: AChE activity
Procedure, shortened: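 Human SH-SY5Y cells were plated overnight at 37 C, exposed to compound for 30 min at 37 C, 5% CO2, then given acetylthiocholine plus Thiolite Green for 40 min at room temperature; thiocholine fluorescence (Ex/Em 490/520 nm) reports endogenous AChE activity.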
On the % scale 0 is the no-effect control and ±100 the full control effect.

CS(=N)(=O)CC[C@H](N)C(=O)O (some centres undefined)
inactive: Potency [1] | Potency [2] | Potency [3] | Potency [4] | Potency [5] | Potency [6]

CCn1cc(C(=O)O)c(=O)c2ccc(C)nc21
inactive: Potency [1] | Potency [2] | Potency [3] | Potency [4] | Potency [5] | Potency [6] | Potency [7] | Potency [8] | Potency [9] | Potency [10] | activity change, positive = activation ([11]; at 42.5 µM (top of the series)) 4.67% | activity change, positive = activation ([11]; at 92.4 µM (top of the series)) 4.5% and 0.305% | Potency [12] | Potency [13] | Potency [14]

NC(N)=NOCCC(N)C(=O)O (centres undefined)
inactive: Potency [1] | Potency [2] | Potency [3] | Potency [4] | Potency [5] | Potency [6]

Oc1ccc2c3c1O[C@H]1c4[nH]c5ccccc5c4C[C@@]4(O)C(C2)N(CC2CC2)CCC314 (some centres undefined)
inactive: Potency [1] | Potency [2] | Potency [3] | Potency [4] | Potency [5] | Potency [6]

C=CCN1CCC23c4c5ccc(O)c4O[C@H]2C(=O)CC[C@@]3(O)C1C5 (some centres undefined)
inactive: Potency [1] | Potency [2] | Potency [3] | Potency [4] | Potency [5] | Potency [6]

CCCN1CCc2cc(O)cc3c2[C@H]1Cc1ccc(O)c(O)c1-3
inactive: Potency [1] | Potency [2] | Potency [3] | Potency [4] | Potency [6]
